Read-out in assay [1]: Interleukin-8 (IL8), CXCL8 (gene 3576)
Briefly: BSK_MyoF_IL8: BioMAP Diversity Plus: MyoF Assay for Interleukin-8 (IL8) Biomarker Activity (AID 2284261). The note with it: primary human lung fibroblasts. The procedure, abridged: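 ELISA read-out of IL-8 from primary human lung fibroblasts, 24 h post-dose; positive-direction curve fitting relative to DMSO vehicle baseline.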

Assay [2] can be described thus: BSK_MyoF_SRB: Viability Assessment in the BioMAP Diversity Plus: MyoF Assay (AID 2284267).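 Also: total protein by SRB absorbance in parallel cultures as cytotoxicity measure; cells assessed 24 h after compound addition.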 The following applies: primary human lung fibroblasts. Summed up:
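Confluent human lung fibroblasts were exposed to test chemicals for 24 h. Parallel wells were then fixed in 10% TCA, stained with 0.1% sulforhodamine B and measured at 560 nm. DMSO served as baseline for curve fitting.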

Read-out in assay [3]: Matrix Metallopeptidase 1 (MMP1), MMP1 (gene 4312)
Briefly: BSK_MyoF_MMP1: BioMAP Diversity Plus: MyoF Assay for Matrix Metallopeptidase 1 (MMP1) Biomarker Activity (AID 2284268). The following applies: primary human lung fibroblasts. The procedure, abridged:
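ELISA readout of MMP1 in primary human lung fibroblast cultures, 24 h post-dosing. Gain of signal versus DMSO vehicle control defines activity. Parallel SRB staining (0.1% after 10% TCA fixation, 560 nm) flags overt cytotoxicity.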

Read-out in assay [4]: TIMP metallopeptidase inhibitor 1 (TIMP1), TIMP1 (gene 7076)
The assay can be described thus: BSK_MyoF_TIMP1: BioMAP Diversity Plus: MyoF Assay for TIMP metallopeptidase inhibitor 1 (TIMP1) Biomarker Activity (AID 2284269). The following applies: primary human lung fibroblasts. The procedure, abridged:
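Fibroblasts from human lung are dosed with chemical, cultured 24 h, and assayed for TIMP-1 by ELISA. Increases over the DMSO baseline are scored, with SRB total-protein staining run in parallel for cytotoxicity.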

Read-out in assay [5]: Interleukin-8 (IL8), CXCL8 (gene 3576)
The assay can be described thus: BSK_KF3CT_IL8: BioMAP Diversity Plus: KF3CT Assay for Interleukin-8 (IL8) Biomarker Activity (AID 2284254). The note with it: primary human keratinocytes with fibroblasts. The procedure, abridged:
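Human primary keratinocyte plus foreskin fibroblast co-culture dosed with test chemicals; IL-8 measured by ELISA 24 h after dosing. Activity fitted in the positive direction relative to DMSO negative control.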

Calls of active or inactive are those of the source. The calls were made as follows: active = hit-call score of the fitted dose curve at least 0.9, where 1 is the maximum; inactive = score below 0.9.

Consider `c1ccc(Sc2ccccc2)cc1`, for which the AC50 (as a rule, the concentration giving half of the maximal activity seen) in assay [1] was 30.6 µM (active); in assay [2], 34.8 µM (active); in assay [3] it was 30.8 µM (active); in assay [4] it was 32.3 µM (active).

Consider `CC(C)(C)c1cccc(O)c1`, for which the result in assay [1], in assay [2], in assay [3] and in assay [4] was inactive.

For `c1ccc2c(c1)-c1ccc3ccc4cccc5cc-2c1c3c45`, the result in assay [1], in assay [2] and in assay [4] was inactive. Moreover, the AC50 in assay [3] was 1.33 µM (active).

With `OCCN1CCOCC1`, the result in assay [1], in assay [2], in assay [3] and in assay [4] was inactive.

As for `Nc1ccc(N)c([N+](=O)[O-])c1`, the outcome in assay [1], in assay [2], in assay [3] and in assay [4] was inactive.

As to `CC(C)CCCC(C)(C)O`, in assay [5], the result was inactive.

With `CC=CC(=O)C1=C(C)C=CCC1(C)C`, the result in assay [1], in assay [2], in assay [3] and in assay [4] was inactive.

`CC1(C)[C@H](C=C(Cl)Cl)[C@H]1C(=O)OCc1cccc(Oc2ccccc2)c1`: the outcome in assay [1], in assay [2], in assay [3] and in assay [4] was inactive.

As for `CCCO[Si](OCCC)(OCCC)OCCC`, the outcome in assay [5] was inactive.

Consider `CCCCN(CCO)CCO`, for which the result in assay [5] was inactive.

With `CC(=O)OC(C)(C)C1CC=C(C)CC1` (stereo not given), the outcome in assay [1], in assay [2], in assay [3] and in assay [4] was inactive.

Consider `CC(=O)CCC=C(C)CCC=C(C)C`, for which the result in assay [1], in assay [2], in assay [3] and in assay [4] was inactive.

Regarding `CC(=O)c1ccc(C)cc1`, in assay [5], the result was inactive.

For the molecule `CC(C)(CO)CO`, in assay [5], the result was inactive.

For the molecule `CC1=CC(C)C(C=O)C(C)C1` (stereo not given) (tested in a mixture with another compound), the result in assay [1], in assay [2], in assay [3] and in assay [4] was inactive.

The values are drawn from PubChem BioAssay (EPA / NIEHS).
